# According to PubChem BioAssay (NCI):
# “And” between values parts separate entries of the source, which are not always exact repeats. Identical values can stand only once. About 83,000 compounds went through this panel and 20% of them were active in at least one assay; those are over-represented in the sample as a whole.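 Single-concentration screen, 48 h exposure, 96-well plates. Endpoint: percent growth. Below 10 = active.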 The source made the active and inactive calls.
# Test system: HL-60(TB) leukemia
# Assay: NCI-60 one-dose screen, 48 h (100 = growth as untreated, 0 = no growth, -100 = all killed)
# Details: 10 µM unless noted
row,Compound,growth
1,Nc1nc(Nc2cc(Cl)cc(Cl)c2)nn1S(=O)(=O)c1ccc2ccccc2c1,88.6% (inactive)
2,Cc1ccc(CNc2ccc(Cl)cc2NCc2ccc(C)c(O)c2)cc1O,8.41% (active)
3,CC(C)(C)[Si](C)(C)OC1[C@@H](COC(N)=O)O[C@@H](n2cnc3c(N)ncnc32)[C@H]1O[Si](C)(C)C(C)(C)C (stereo not given in full),-18% (active)
4,COc1ccc(-c2nnc(SCC(=O)c3ccc(Cl)cc3)o2)cc1,108% (inactive)
5,Nc1ccc(O)c(C(=O)O)c1,89.4% (inactive) and 104% (inactive) and 106% (inactive)
6,COc1cccc(Nc2nc(NCCO)c3ccccc3n2)c1,61.4% (inactive)
7,COc1ccc2nc(NC(=O)CN3CCn4c(nnc4C(F)(F)F)C3)sc2c1,103% (inactive)
8,COc1cc(NCCN=C(N)NC(N)=NC(C)C)c2ncccc2c1,74.8% (inactive)
9,COc1ccc(-c2nnc(SC/C(=N\O)c3ccccc3)o2)cc1,86.8% (inactive)
10,CCCCCCCCCCCCCCCCC(C(=O)O)C(O)(CC(=O)O)C(=O)O (stereo not given),94.6% (inactive) and -8.25% (active)
11,COc1cc(-c2n/c(=C\c3c(O)[nH]c4ccccc34)cc3c2=Nc2ccccc2-3)cc(OC)c1OC,-15.3% (active)
12,Nc1cccc(NC(=O)C(=O)Nc2cccc(N)c2)c1,97.5% (inactive)
13,CCCCCCCCCCCCCCNc1nc(CO)ncc1-c1ccc(C(F)(F)F)cc1,99.1% (inactive)
14,O=C(c1ccccc1)C(CN1CCOCC1)c1ccccc1 (stereo not given),12.2% (inactive)
15,CC(C)(C)n1cc(-c2ccnc(NCCCNS(=O)(=O)c3ccc(F)cc3)c2)c(-c2cccc(F)c2)n1,38.2% (inactive)
16,c1ccc(Nc2ccc(Nc3nc(-c4ccccc4)nc4ccccc34)cc2)cc1,87.1% (inactive)
17,O=C(CCCCCCN1CC(=O)N2[C@H](c3cc(Br)cs3)c3[nH]c4ccccc4c3C[C@H]2C1=O)NO,4.98% (active)
18,CC(=O)OC[C@]12CCC(C)(C)C[C@H]1[C@@]1(O)[C@H](O)C[C@@H]3[C@@]4(C)CCCNC(C)(C)[C@@H]4CC[C@@]3(C)[C@]1(C)CC2,105% (inactive)
19,CC(C)N1CCN(Cc2ccc3c(NNC(=O)c4ccccc4)nc4cc(F)ccc4n23)CC1,8.42% (active)
20,C=C(C)[C@@H]1CCC[C@]2(COS(=O)(=O)c3ccc(C)cc3)CC[C@]3(C)[C@@H](CC[C@@H]4[C@@]5(C)CCCNC(C)(C)[C@@H]5CC[C@]43C)[C@@H]12,-35% (active)

row,Compound,growth
1,CCOC(=O)c1cn2ncnc(Oc3ccc(NC(=O)NC4CCCCC4)c(Cl)c3)c2c1C,70.9% (inactive)
2,CCCCC(=O)Nc1ncc(Cc2ccc(Cl)cc2)s1,66.1% (inactive)
3,O=C(Nc1cccc(-c2cccc(F)c2)c1)C1CCN(Cc2cccc3cccnc23)CC1,28% (inactive)
4,COc1cc(OCc2cccc(-c3ccc(C(O)c4nccs4)cc3)c2C)cc(OC)c1CNCCNC(C)=O (stereo not given),101% (inactive)
5,Cc1cc(N2CCCC2)nc(N(CCNc2ccnc3cc(Cl)ccc23)Cc2ccco2)n1,-52.8% (active)
6,C=C1C(=O)O[C@H]2[C@H]1CC/C(COC(=O)CCC(=O)NCCOCCOCC(=O)Nc1ccc(OC)c(C(N)=O)c1O)=C\CC[C@@]1(C)O[C@@H]21,65.3% (inactive)
7,COc1cc(NS(C)(=O)=O)ccc1Cc1c2ccccc2nc2ccccc12,-2.45% (active)
8,O=c1c2ccccc2c2nccn2c2cc(Cl)ccc12,30.3% (inactive)
9,C=C1C(=O)O[C@H]2[C@H]1CC/C(COC(=O)NCc1ccc(Cn3c(=O)sn(CCI)c3=O)cc1)=C\CC[C@@]1(C)O[C@@H]21,0.649% (active)
10,CCOC(=O)/C=C/c1ccc(C(=O)OCC)[nH]1,51.2% (inactive)
11,O=C(N/N=C\c1cc(Cl)ccc1O)c1ccncc1,0% (active)
12,CCn1nc(-c2ccc(C(=O)OC)cc2)nc2c(=O)n(C)c(=O)nc1-2,132% (inactive)
13,COc1ccc2c(c1)/C(=C1/S/C(=N/c3nnc(C)s3)NC1=O)C(=O)N2Cc1ccc(Br)cc1,32.5% (inactive)
14,Cc1ccc(C(C(N)=O)C(C(N)=O)c2ccccc2)cc1 (stereo not given),84.7% (inactive)
15,CC(C)=C1C=C2CC[C@@H]3[C@](C)(CCC[C@@]3(C)C(=O)O)[C@H]2CC1,105% (inactive)
16,CCC(C)CC(C)C(=O)c1c(O)ccn(OC)c1=O (stereo not given),94.6% (inactive)
17,CC(=O)OCC(=O)[C@@]1(O)CC[C@H]2[C@@H]3CC[C@@H]4C[C@H](O)CC[C@]4(C)[C@H]3C(=O)C[C@@]21C,94% (inactive)
18,O=C1C=CC2(NN=C(c3ccccc3)N2c2cccc(Cl)c2)c2cccc(O)c21 (stereo not given),21.8% (inactive)
19,O=C(c1ccccc1)c1ccc(-c2ccc(O)cc2)cc1,75.1% (inactive)
20,CCN(CC)c1ccc(NC(C(=O)c2ccccc2)c2ccccc2)cc1 (stereo not given),65.5% (inactive)
